Experimental data reported in PubChem BioAssay AID1645860 (Buhrlage Lab, Dana-Farber Cancer Institute and Novartis …, 2021).
Among all 47,000 compounds or so, about 2,500 (5.3%) were called active. Many of the other results were omitted from the sample, so actives are more common in it than they were. A number with no mark means an inactive call. No stated cut-off is given here; in the data, active means inhibition above about 30%; inactive means the rest.

target: Ubiquitin carboxyl-terminal hydrolase 30 (Homo sapiens) (UniProt Q70CQ3); test: blocks human USP30 ubiquitin-rhodamine cleavage (AID 1645860); conditions: purified USP30, Ub-rhodamine cleavage fluorescence; at 25 µM; stronger effect = higher value
Sequence (Q70CQ3 whole entry, looked up): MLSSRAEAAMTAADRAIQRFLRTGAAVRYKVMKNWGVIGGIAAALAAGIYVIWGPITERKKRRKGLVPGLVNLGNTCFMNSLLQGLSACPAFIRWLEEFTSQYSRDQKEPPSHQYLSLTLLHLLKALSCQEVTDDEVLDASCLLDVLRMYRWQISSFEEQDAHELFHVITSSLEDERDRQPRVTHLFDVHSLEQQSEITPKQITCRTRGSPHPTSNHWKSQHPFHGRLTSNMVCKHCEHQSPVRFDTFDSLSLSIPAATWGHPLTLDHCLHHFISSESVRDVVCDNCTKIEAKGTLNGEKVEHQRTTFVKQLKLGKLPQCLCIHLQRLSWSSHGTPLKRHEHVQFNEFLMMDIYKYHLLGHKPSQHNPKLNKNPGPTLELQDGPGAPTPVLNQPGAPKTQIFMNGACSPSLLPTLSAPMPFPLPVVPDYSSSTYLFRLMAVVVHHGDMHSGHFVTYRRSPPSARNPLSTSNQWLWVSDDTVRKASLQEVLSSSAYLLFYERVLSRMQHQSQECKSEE

SMILES	inhibition
Cc1ccc(NC(=O)Cc2sc(Nc3ccc(C)cc3)nc2O)cc1	53.6% (active)
Cc1nc(N(C)C)cc(N2CCN(C(=O)Nc3ccc4c(c3)OCCO4)CC2)n1	-13.9%
CC(=O)N1C[C@H]2C3(CCN(C(=O)c4cc(C)on4)CC3)CC[C@@]2(C(=O)N(C)C)C1	0.149%
CC(C)(C)CC(=O)N1CCN(c2ccc(N3CCCC3)nn2)CC1	-15.1%
Cc1ccc(C(C)C(=O)N2CCC(c3nc4ccccc4cc3C(N)=O)CC2)cc1 (configuration not stated)	-3.47%
O=C(c1ccccc1)c1ccc(NC2CCCc3ccccc32)c([N+](=O)[O-])c1 (configuration not stated)	-121%
O=C(Cn1cc(SCc2cccc(F)c2)c2ccccc21)N1CCCCCC1	35.3% (active)
COc1ccc(CCNC(=O)c2ccc3ccccc3c2)cc1OC	-12.8%
Cc1ccccc1-c1nc(-c2cccc(OCC(=O)N3CCOCC3)c2)no1	44.8% (active)
Cc1ccc(CNC(=O)CCC(=O)N2Cc3cccn3-c3ccccc32)cc1	-82.9%
O=C(O)/C(=C\c1ccc(Br)cc1)NC(=O)c1ccco1	-0.242%
CCc1ccc(NC(=O)N2CCC3(CC2)COc2ccccc2S(=O)(=O)N(C)C3)cc1	-0.131%
COc1ccc(CCNC(=O)CSc2cn(CCNC(=O)c3ccccc3C)c3ccccc23)cc1OC	36.5% (active)
CCN(C(=O)c1nc(-c2cccc(F)c2)n2c1CCCCC2)c1ccccc1	-10.9%
O=C1CN(C(=O)c2cccc3ccccc23)C(c2ccc(F)cc2)c2cc(Br)ccc2N1 (configuration not stated)	16%
CC(C)=CCC(O)C1=CC(=O)c2c(O)ccc(O)c2C1=O (configuration not stated)	74.5% (active)
COC(=O)c1ccc(NC(=O)CSc2nnc(C(C)Oc3ccccc3)n2C)cc1 (configuration not stated)	25.4%
COc1cc(C)c(CN2CCC(c3cc(=O)[nH]c(C)n3)C2)cc1C (configuration not stated)	8.61%
O=C(Cn1cc(S(=O)(=O)Cc2ccccc2Cl)c2ccccc21)N1CCCCCC1	-0.265%
COC(=O)COc1cccc2c(=O)n(CC(=O)N3CCc4ccccc43)ccc12	37% (active)
CC(=O)N1CSCC1C(=O)N1CCC2(CC1)CNC(=O)c1ccccc1O2 (configuration not stated)	6.33%
Fc1cccc(Nc2nc(-c3ccncc3)nc3c2CCC3)c1	23.2%
CC(C)CN1[C@H]2CCN(C(=O)c3ccccc3)CC[C@@H]2Oc2ccccc2S1(=O)=O	16.5%

SMILES	inhibition
O=C(Cn1cc(S(=O)(=O)Cc2ccccc2F)c2ccccc21)N1CCCCCC1	3.16%
Cc1cnc(C(=O)N2CCC3(CC2)CC(OCC2CC2)CO3)cn1 (configuration not stated)	-3.6%
CCNC(=O)c1ccc2c(c1)nc1n2CCN(CC2CCCO2)C1 (configuration not stated)	-93.9%
CCOc1nc(-c2ccc(Cl)cc2Cl)nc2ccccc12	13.4%
c1ccc(-c2nccc(-c3ccc(-n4cncn4)cc3)n2)nc1	23.2%
Cc1nc(-c2cccc(S(=O)(=O)Nc3ccccc3C)c2)no1	-3.5%
CCOc1ccc(Nc2nc(O)c(CC(=O)Nc3cccc(C)c3)s2)cc1	33.8% (active)
Cc1cccc(NC(=O)Cn2c(C)ccc(NC(=O)Nc3cccc(C)c3)c2=O)c1	34.8% (active)
O=C(CSc1ncnc2c1oc1ccccc12)NC1CCCC1	29.2%
COc1ccc(C(=O)CSc2nnc(CC(=O)Nc3ccc(C)cc3)n2C)cc1OC	9.07%
Cc1nc(C2CCN(C(=O)C(C)(C)C)CC2)cc(N2CC3(CCOCC3)OC2=O)n1	6.69%
O=C(Nc1cccc(-c2cccc(F)c2)c1)C1CCN(Cc2cccc3c2OCO3)CC1	36.9% (active)
CC(C(=O)N1c2ccccc2NC(=O)C1(C)C)N1CCCC1c1ccc2c(c1)OCCO2 (configuration not stated)	-221%
O=C(NCc1ccc2c(c1)OCO2)C1=CCN(Cc2ccccc2)CC1	-38.4%
CSc1ncnc2c1sc1nc(-c3ccccc3)c3c(c12)CC(C)(C)OC3	9.17%
CC12C(=O)N(CCCN3CCOCC3)CC(=O)N1CCc1c2[nH]c2ccccc12 (configuration not stated)	7.84%
COc1cc(OC)cc(-c2nnc(NC(=O)c3ccc([N+](=O)[O-])o3)o2)c1	40.1% (active)
Cc1cccc(CN2CCN(CC(=O)NCCN3CCOCC3)C2=O)c1	-2.8%
CC(C)N1CCN(C(=O)c2n[nH]c3c2CCCC3)CC1	-5.42%
O=C(OCC(=O)N1CCc2ccccc21)c1cccc([N+](=O)[O-])c1	-2.1%
CSc1ncccc1C(=O)Nc1ccnn1C(C)c1ccncc1 (configuration not stated)	-23%
CC(=O)Nc1cccc(NC(=O)CSc2cn(CC(=O)N3CCC(C)CC3)c3ccccc23)c1	-1.08%
COc1ccc(-c2nc(-c3nnn(Cc4cccc(F)c4)c3C)no2)cc1	8.22%

SMILES	inhibition
COc1cc(NC(=O)C2CCCCC2)c(OC)cc1NC(=O)CCC(=O)N1CCCCC1	-281%
CNc1nc(C2CCNCC2)nc2c1CCN(S(=O)(=O)c1ccccc1Cl)C2	-118%
CSCc1cc(N2CCOCC2)nc(-c2ccccn2)n1	23.5%
CCCN1CCN(Cc2nc(-c3ccc(N4CCCCCC4)nc3)no2)CC1	-26.8%
N#Cc1ccc(OC(=O)c2cc(S(=O)(=O)N3CCOCC3)c(Cl)cc2Cl)cc1	1.53%
N#Cc1ccc(-c2cccc(C(F)(F)F)c2)n(Cc2c(F)cccc2Cl)c1=O	17.6%
CNC(=O)c1cc(-c2ccccc2)c(N2CCOCC2)s1	-0.0877%
O=C(O)c1ccc(S(=O)(=O)N2CCC(Cc3ccccc3)CC2)cc1	-5.01%
O=C(CSc1nnc(-c2ccc3c(c2)OCO3)n1-c1ccccc1)OCC(=O)c1ccccc1	69.9% (active)
COc1ccccc1N(Cc1nc2nc(C)cc(C)n2n1)C(=O)c1ccccc1	-0.203%
Cc1c(-c2nn3c(-c4ccco4)nnc3s2)cccc1[N+](=O)[O-]	-45.6%
COc1cccc(CNC(=O)c2ccc(-c3cncnc3)nc2)c1	17.3%
CC(C)[C@H](NC(=O)N1CCn2c1nc1ccccc12)C(=O)NCCc1ccccc1	-9.82%
Cc1cccc2c1N(C(=O)Nc1ccc(OCc3ccccc3)cc1)CCC2	16.1%
c1ccc(Cn2nnc3c(N4CCCCC4)ncnc32)cc1	3.44%
CCOc1ccccc1-c1nc(-c2nnn(Cc3ccccc3)c2C)no1	51.6% (active)
Cc1ccc(NC(=O)CCn2cnc3c2c(=O)n(C)c(=O)n3C)cc1	1.79%
COc1ccc(N2CCN(Cc3cc(=O)oc4cc(O)ccc34)CC2)cc1	8.3%
CC(C)c1noc(-c2ccc(OCC(=O)Nc3ccccc3Br)cc2)n1	30.7% (active)
O=C(Cn1c(-c2nc(-c3ccc(F)cc3)no2)cccc1=O)N1CCCC1	11.4%
Cc1ccc(NC(=O)Cc2nc(-c3ccccc3)n[nH]2)cc1	44.3% (active)
N#Cc1ccc(NC(=O)Nc2cccn(Cc3ccccc3F)c2=O)cc1	11.4%
O=C(NCc1ccccc1F)c1nnn(-c2ccccc2)n1	14.4%

SMILES	inhibition
CC1CCN(C(=O)CSc2ccc3nnc(-c4cccc(F)c4)n3n2)CC1	-0.05%
CCN1CCc2nc(-c3ccccc3)n(CC(=O)Nc3cccc(Cl)c3C)c(=O)c2C1	-97%
CC(C)C(=O)Nc1nc2ccc(CCC(=O)Nc3ccc(F)cc3)cc2s1	26.5%
CC(C)Cc1cc(-c2nn3c(-c4ccccc4Cl)nnc3s2)n[nH]1	40.6% (active)
Cc1ccc(F)c2c(=O)c3c([nH]c12)CCN(CC(=O)Nc1cccc(C#N)c1)C3	-178%
CCOc1ccc(Nc2cc(C(=O)NCCN3CCCC3)c3ccccc3n2)cc1	29.9%
C=C(NC(=O)C(=C)NC(=O)c1csc(C2=N[C@@H]3c4csc(n4)[C@H]4NC(=O)c5csc(n5)[C@H]([C@](C)(O)[C@@H](C)O)NC(=O)C5CSC(=N5)/C(=C/C)NC(=O)C([C@@H](C)O)NC(=O)c5csc(n5)[C@]3(CC2)NC(=O)[C@H](C)NC(=O)C(=C)NC(=O)[C@H](C)NC(=O)C([C@@H](C)CC)NC2C=Cc3c(C(C)O)cc(nc3[C@H]2O)C(=O)OC4C)n1)C(N)=O (some centres not stated)	-88.3%
COc1cccc(N2CCN(C(=O)Nc3ccc4c(c3)NC(=O)CO4)CC2)c1	69.6% (active)
CCOc1ncccc1C(=O)OCC(=O)c1ccc2c(c1)-c1ccccc1C2	-153%
Cc1ccnc(Nc2nc(-c3ccccc3)c3cc(Cl)ccc3n2)n1	82.8% (active)
O=C(CN1CCCC1c1ccc2c(c1)OCCCO2)NCCc1ccccc1F (configuration not stated)	-52%
COc1ccc(-n2c(SCC(=O)OC(C)C)nnc2-c2ccccn2)cc1	16.8%
COc1ccc(C)cc1NC(=O)Cn1c(=O)nc(N(C)c2ccccc2)c2ccccc21	0.767%
COc1ccc(NC(=O)CSc2cn(Cc3ccccc3C)c3ccccc23)c(OC)c1	8.78%
Cc1ccc(S(=O)(=O)NCc2c(-c3ccccc3)c3cc(C)ccc3[nH]c2=O)cc1	-9.29%
COc1ccc(C2CC(=O)c3cnc(NC(=O)c4cc(OC)c(OC)c(OC)c4)nc3C2)c(OC)c1 (configuration not stated)	24.2%
O=c1ccc(-c2nc(-c3cnccn3)no2)cn1Cc1ccccc1C(F)(F)F	41.2% (active)
O=C(c1nc(-c2cnccn2)no1)N1CCN(c2ccccc2F)CC1	-11.4%
CC(=O)N1CCn2c(nnc2C2CCCN2)C1 (configuration not stated)	12.2%
CC(C)(C)OC(=O)N1CCC2(CC1)NC(=O)C1(CCCCC1)N2	16.4%
COc1cccc(-c2nnc(-c3ccc(-n4ccnc4)nc3)o2)c1	-12.7%
CC(C)c1noc2ncc(-c3nnc(C4CC4)o3)cc12	-9.16%
O=C(Nc1ccc(C(F)(F)F)cc1)N1CCc2[nH]cnc2C1c1ccncc1 (configuration not stated)	13%
